Results as given in PubChem BioAssay (NCATS).
Several values for one entry are separate records, joined by “and”; a condition that tells them apart may be missing. Equal entries are not always repeated. Results filed as inconclusive are left out. Activity calls are given as the source filed them. The call rests on the fitted dose curve; in most records, active means well fitted curve in the direction sought with a large enough effect; inconclusive means small, poorly fitted or top-dose-only effect, or another doubt; inactive means no such curve, though single readings can be large; an effect the other way counts as inactive or inconclusive.

Biological target: Cytochrome P450 2C19 (Homo sapiens) (UniProt P33261)
Sequence (P33261 whole entry, looked up): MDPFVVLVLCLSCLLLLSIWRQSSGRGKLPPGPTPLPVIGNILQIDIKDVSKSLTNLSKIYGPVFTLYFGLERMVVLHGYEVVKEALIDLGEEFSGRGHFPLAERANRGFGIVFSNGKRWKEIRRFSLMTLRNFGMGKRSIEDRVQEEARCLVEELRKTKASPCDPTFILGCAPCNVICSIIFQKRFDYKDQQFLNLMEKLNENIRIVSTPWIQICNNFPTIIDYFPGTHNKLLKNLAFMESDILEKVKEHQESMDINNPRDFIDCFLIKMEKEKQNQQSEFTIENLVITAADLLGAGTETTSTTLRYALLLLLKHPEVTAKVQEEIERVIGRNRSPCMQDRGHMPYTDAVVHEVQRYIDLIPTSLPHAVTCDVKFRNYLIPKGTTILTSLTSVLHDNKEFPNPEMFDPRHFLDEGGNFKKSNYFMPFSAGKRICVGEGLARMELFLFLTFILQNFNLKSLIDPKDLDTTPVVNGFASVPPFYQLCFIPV
Test: qHTS Assay for Inhibitors and Substrates of Cytochrome P450 2C19 (AID 899); further: nearly all actives have a fitted effect of over 60% in size; further: potency means the concentration at half of the fitted maximal effect; on activity, negative = inhibition: on the % scale 0 is the no-effect control and ±100 the full control effect
Conditions: recombinant CYP2C19, luciferin-H EGE luminescence; series mostly up to 57.1 µM; activity, negative = inhibition: at the top concentration
Outline: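 Human CYP2C19 (5nM) with Luciferin-H EGE at 10uM (its KM) in 50mM KPO4 was preincubated with compound for 10 min at 37C. NADPH regeneration started a 60 min 37C reaction. Luciferin was read by luminescence, normalized to 57uM ketoconazole.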

| SMILES | activity, negative = inhibition | Potency |
| --- | --- | --- |
| Cc1cc(C(C)(C)C)c(O)c(C)c1CC1=NCCN1 | 2.2% (inactive) | – |
| O=C1N(c2ccccc2)c2ccccc2C1(Cc1ccncc1)Cc1ccncc1 | – | 3.16 µM (active) and 199 nM (active) |
| COc1nc(C)nc(Cl)c1NC1=NCCN1 | 59.7% (inactive) | – |

Tested on: not listed separately
Test: Confirmation and Secondary Assay for Modulators of Hemoglobin Beta Chain Splicing at IVS2 654 locus (AID 910);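 further: per-well total GFP intensity by laser scanning cytometry after 2-day treatment; % of control where 0% means no effect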
Conditions: HeLa EGFP-654 splicing reporter, GFP fluorescence, 48 h; series mostly up to 46.1 µM; activation (splicing correction): at the top concentration
Outline: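 HeLa cells stably carrying EGFP interrupted by mutant beta-globin IVS2-654 intron (CMV-driven) were treated with compound for 2 days at 37C; corrected splicing was scored as total peak GFP intensity per well (488 nm excitation, 500-520 nm emission).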

| SMILES | activation (splicing correction) |
| --- | --- |
| Cc1cc(C(C)(C)C)c(O)c(C)c1CC1=NCCN1 | -3% (inactive) |
| NCCCCCC(=O)O | 5.45% (inactive) |
| OCCN1CCN(CCCN2c3ccccc3Sc3ccc(C(F)(F)F)cc32)CC1 | -6.93% (inactive) |
| O=c1c(O)c(-c2ccc(O)c(O)c2)oc2cc(O)cc(O)c12 | 7.7% [at 38.3 µM] (inactive) |
| CN1CCN(C2=Nc3cc(Cl)ccc3Nc3ccccc32)CC1 | -2.18% (inactive) |
| Cc1cc(C(C)(C)C)cc(C)c1CC1=NCCN1 | -2.38% (inactive) |
| O=C(CCCN1CCC(O)(c2ccc(Cl)cc2)CC1)c1ccc(F)cc1 | 1.12% (inactive) |
| Cn1cnc2c1c(=O)[nH]c(=O)n2C | -0.752% (inactive) |
| O=C(c1ccc(F)cc1)C1CCN(CCn2c(=O)[nH]c3ccccc3c2=O)CC1 | -0.332% [at 38.3 µM] (inactive) |
